Our source for the cell viability values is the supplement of paper PMC10941209.

Each structure is given as a SMILES string.

In this test the test system is HFF. The test is described as follows: cell viability relative to DMSO control; higher = less cytotoxic. To be noted: 1 µM; 72 h. Here is the method: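 Single-dose cytotoxicity screen of the MMV Pandemic Response Box at 1 uM on human foreskin fibroblasts (HFF), 72 h at 37 C. Viability measured by MTT (OD 550 nm) and normalised to the DMSO control (% survival).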
`CC(=O)NC[C@H]1CN(c2ccc(N3CCSCC3)c(F)c2)C(=O)O1` had a cell viability of 67.2%.
Molecule `Cc1onc(-c2ccccc2)c1-c1ccc(S(N)(=O)=O)cc1` had a cell viability of 66.8%.
In turn, `Nc1nc(Nc2ccc3nc(-c4ccc(F)cc4)cc(N)c3c2)cc(-c2ccccc2)n1` returned a cell viability of 78.1%.
In turn, `Clc1cc(Cl)c2c(c1)CCc1ccccc1C2n1ccnc1` (configuration not stated) showed a cell viability of 80.7%.
As to `Cc1cc(C)n(O)c(=O)c1`, the cell viability came to 68.5%.
Regarding `O=C1c2cccc3cccc(c23)C(=O)N1CC1CO1` (configuration not stated), the cell viability was 63.8%.
Turning to `OCCC#Cc1nc(-c2ccc(F)cc2)c(-c2ccncc2)n1CCCc1ccccc1`, the cell viability is 81.7%.
Molecule `CCC(C)NCC(O)Cn1c2ccc(Cl)cc2c2cc(Cl)ccc21` (configuration not stated) showed a cell viability of 68.3%.
Regarding `NC(=O)C(c1ccccc1)(c1ccccc1)[C@H]1CCCN(CCc2ccc3c(c2)CCO3)C1`, the cell viability was determined as 64%.
Molecule `Cc1cc(-c2ccccc2)c(C(=O)C(=O)Nc2ccc(N3CCN(c4ncc(F)cn4)CC3)cc2)n1C` gave a cell viability of 76.8%.
As for `O=C(O)[C@H]1C2CCC(CC2)[C@@H]1Nc1nc(-c2c[nH]c3ncc(F)cc23)ncc1F`, the cell viability came to 67%.
Turning to `CC[C@H](CO)Nc1nc(NCc2ccccc2)c2ncn(C(C)C)c2n1`, the cell viability is 68.9%.
In the case of `COc1cc(Cc2cc(N)nc(N)n2)cc(OC)c1OC`, the cell viability stood at 65.1%.
Consider `CC[C@@]1(O)C(=O)OCc2c1cc1n(c2=O)Cc2cc3c([N+](=O)[O-])cccc3nc2-1`, for which the cell viability came out at 53.1%.
In turn, `C[C@@H](O)[C@H](N)C(=O)NS(=O)(=O)c1cccc(-c2ccc3[nH]ncc3c2)c1` returned a cell viability of 63.3%.
In turn, `COc1cccc(N2CCN(C3=Nc4c(F)cccc4[C@H](CC(=O)O)N3c3cc(C(F)(F)F)ccc3OC)CC2)c1` displayed a cell viability of 55.7%.
Molecule `CC1(C)C[C@H]1C(=O)N/C(=C\CCCCSC[C@@H](N)C(=O)O)C(=O)O` gave a cell viability of 71.5%.
The molecule `Nc1nc(-c2ccccc2)nc2c1ncn2[C@@H]1O[C@H](COS(=O)(=O)NC(=O)c2ccccc2O)[C@@H](O)[C@H]1O` gave a cell viability of 72.2%.
For the molecule `O=C(CC1Sc2ncnn2C1=O)Nc1ccc(Br)cc1` (configuration not stated), the cell viability worked out at 59.7%.
As for `Fc1ccc2c(/C=C/c3cccnc3)c[nH]c2c1`, the cell viability was 63.2%.
As for `Nc1nc2c(ncn2COCCO)c(=O)[nH]1`, the figure is 68.8%; as for `COc1cc(NS(=O)(=O)c2ccc(C)cc2)c2ncccc2c1`, 72.5%; as for `O=C1[C@H](CC[C@H](O)c2ccc(F)cc2)[C@@H](c2ccc(O)cc2)N1c1ccc(F)cc1`, 73%.
The same measure for `O=C(NC(=O)N1CCCc2ccccc21)c1cccc(Cl)c1`: 75.5%; for `Nc1nc(=O)[nH]cc1F`: 64.8%; for `N=C(N)c1ccc(COc2ccc(Cl)cc2)cc1`: 65.4%.
The molecule `CC(C)Oc1ccc(-n2cnc3cc(/C=C\c4ccc(C(C)(C)O)cc4)ccc32)cc1` came in with a cell viability of 64.2%.
Take `COc1ccc2c(c1OC)C(=O)OC2C1c2c(cc3c(c2OC)OCO3)CCN1C` (configuration not stated): the cell viability worked out at 74.8%.
`O=c1ccc2ncc(=O)n3c2n1CC3CN1CCC(NCc2cc3c(cn2)OCCC3)CC1` (configuration not stated) returned a cell viability of 60%.
In the case of `CCN(CC)CCCC(C)Nc1ccnc2cc(Cl)ccc12` (configuration not stated), the cell viability stood at 66.4%.
Take `COc1ccc2cc3[n+](cc2c1OCCN(CCn1cncn1)Cc1ccc(F)cc1F)CCc1cc2c(cc1-3)OCO2`: the cell viability came out at 61.3%.
For the molecule `CC(C)(C)c1cc(C(=O)/C(C#N)=N/Nc2cccc(Cl)c2)no1`, the cell viability is 53%.
In turn, `Nc1cc(N)c2nc(-c3ccccc3)c(Nc3ccc(F)cc3)nc2c1` registered a cell viability of 80.1%.
In the case of `Cc1ccc(C)c(OCCCCCCN2C[C@H](O)[C@@H](O)[C@H](O)[C@H]2CO)c1`, the cell viability was 64.6%.
In turn, `Cc1ncc([N+](=O)[O-])n1CC(C)O` (configuration not stated) came in with a cell viability of 68.8%.
Molecule `Nc1ccc(-c2nc3cc(C(F)(F)F)ccc3n2C23CC4CC(CC(C4)C2)C3)cc1` showed a cell viability of 66.3%.
With `CCCCSc1nc(N)c2[nH]c(=O)c(=O)n(Cc3ccccc3)c2n1`, the cell viability turned out to be 67.5%.

By cell viability is commonly meant a read-out of living cells in per cent, often relative to untreated cells.
